Screening results (PubChem)
PTHR1 ag: activates the human parathyroid hormone receptor PTHR1; Q03431; HEK293 GP2 PTHR1 cells, GloSensor cAMP luminescence, 1 h; Potency, µM (series often up to 115 µM), for the others: at the top dose activation, usual class: activators; 410,000 compounds, 0.075% hits; further: potency means the concentration at half of the fitted maximal effect; nearly all actives have a fitted effect of over 55% in size
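HEK-293-derived GP2 cells expressing PTHR1 and a GloSensor cAMP reporter, 3,000/well, plated overnight, given luciferin plus IBMX (each 0.5 mM as added) for 1 h at 37 °C, then compound for 1 h at 37 °C. Luminescence was read after 15 min at room temperature.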
RXFP1 ag: RXFP1 (human) receptor agonism; AID 2676; Q9HBX9; Potency, µM (series often up to 57.5 µM), for inactives: top-dose activation, hits mostly activators; 370,000 compounds, 0.3% hits; HEK293T-RXFP1 cAMP TR-FRET, 30 min; response scale: percent of porcine relaxin response, buffer zero; further: potency means the concentration at half of the fitted maximal effect; on the % scale 0 is the no-effect control and ±100 the full control effect; nearly all actives have a fitted effect of over 60% in size
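cAMP rise read by TR-FRET after 30 min, 37C compound exposure (up to 58 uM) in RXFP1-transfected HEK293 cells with Ro 20174 present. EC50 from Hill-equation fits, with 29 nM porcine relaxin as 100% and buffer as basal.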
RXFP1 antag: blocks the human relaxin receptor RXFP1; Q9HBX9; HEK293-RXFP1, relaxin-stimulated cAMP HTRF, 30 min; active compounds read low; activity change, negative = inhibition, % at 57.5 µM; 350,000 compounds, 0.59% hits; AID 1259400;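 active means activity change of -60% or lower, but not beyond a set lower limit; inconclusive means change between -60% and -40%, or beyond the set limit; inactive means change above -40%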; further: on the % scale 0 is the no-effect control and ±100 the full control effect
GLP1R cytotox: cytotoxic in the GLP-1 receptor inverse agonist counter-screen; Potency, µM (doses to about 38.3 µM), for inactives: at the highest dose activity change, negative = inhibition, actives largely listed as inhibitors; HEK293 cAMP-luciferase reporter cells, luminescence, 24 h; 410,000 compounds, 0.13% hits;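 further: loss of luciferase light is scored as toxicity; potency means the concentration at half of the fitted maximal effect; on the % scale 0 is the no-effect control and ±100 the full control effect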
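Luminescence readout: signal drop marks cytotoxicity. Plated cells grew 12 h at 37 °C, 5% CO2, received 23 nL compound for 24 h, then got luciferase reagent, read after 12 min at RT.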
TSHR antagonist: human thyrotropin receptor antagonism. P16473. TSHR-expressing cells, TSH-stimulated cAMP HTRF, 2 h; active compounds read low. activity change, negative = inhibition, % at 11.5 µM. 330,000 compounds, 0.2% hits;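 active means activity change below a set negative limit, meaning inhibition stronger than a set level, cut at about -70% in these data; inconclusive means activity change between two set negative limits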; further: on the % scale 0 is the no-effect control and ±100 the full control effect
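Inhibition of cAMP made by TSHR-expressing cells under TSH stimulation (4nM final, EC80; 2 h, 37 deg C) is quantified with a one-step lysis HTRF kit, anti-cAMP cryptate versus cAMP-d2.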
NPSR antagonist: neuropeptide S receptor (human) antagonism, cAMP; Potency, µM (top dose mostly 38.3 µM), inactives show at the highest dose activity change, negative = inhibition, most hits filed as inhibitors; 220,000 compounds, 1% hits; CHO-NPSR cells, cAMP TR-FRET, antagonist mode; Q6W5P4; further: potency means the concentration at half of the fitted maximal effect; on the % scale 0 is the no-effect control and ±100 the full control effect; nearly all actives have a fitted effect of over 50% in size
Target sequence (Q6W5P4 whole entry, looked up): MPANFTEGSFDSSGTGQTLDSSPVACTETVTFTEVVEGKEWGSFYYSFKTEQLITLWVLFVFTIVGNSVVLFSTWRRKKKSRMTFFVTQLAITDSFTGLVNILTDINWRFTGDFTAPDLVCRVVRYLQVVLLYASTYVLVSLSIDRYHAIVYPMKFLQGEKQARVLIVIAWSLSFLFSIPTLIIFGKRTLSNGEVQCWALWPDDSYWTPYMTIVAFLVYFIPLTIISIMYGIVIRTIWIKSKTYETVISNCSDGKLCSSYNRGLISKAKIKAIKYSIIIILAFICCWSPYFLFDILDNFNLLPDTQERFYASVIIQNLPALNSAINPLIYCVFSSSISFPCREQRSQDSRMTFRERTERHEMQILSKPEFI
The depositor's hits bear a star; i = inactive; ? = inconclusive; / = no result given; ! = a repeat was not active; [ ] = remark or other dose. The sample as a whole holds a higher share of hits than the screen did. Unless noted, the call rests on the fitted dose curve; in most records, active means well fitted curve in the direction sought with a large enough effect; inconclusive means small, poorly fitted or top-dose-only effect, or another doubt; inactive means no such curve, though single readings can be large; an effect the other way counts as inactive or inconclusive.

SMILES	PTHR1 ag	RXFP1 ag	RXFP1 antag	GLP1R cytotox	TSHR antagonist	NPSR antagonist
COc1ccc(OCC(O)Cn2ccnc2C)cc1 (stereo not drawn)	10µM*	0.3%	-10.1	-15.8%	-3.9	1.4%
Cc1ccc(N(Cc2cccs2)C(=O)c2ccc(Br)o2)cc1	-28.3%	-0.4%	-85.4*	-3.7%	/	/
CC(Sc1nccn1C)C(=O)Nc1ccc(Cl)cn1 (stereo not drawn)	i	-0.4%	12.0	3.8%	10.5	/
CCN(CC)CC(O)Cn1c(C)c(-c2ccccc2)c2cc([N+](=O)[O-])ccc21 (stereo not drawn)	i	2.2%	-89.4*	?	-2.1	/
CCN(CC)c1ccc(/C=N/n2c(-c3ccccc3Br)n[nH]c2=S)cc1	-12.2%	0.3%	-84.0*	-7.1%	-2.5	?
O=C1NN(c2ccc(F)c(Cl)c2)C(=O)/C1=C\c1cccc(OC(=O)c2cccs2)c1	-21.8%	-0.4%	-85.7*	-22.0%	-4.0	-11.5%[46.1 µM]
O=C(O)CSc1ncnc2c1oc1ccccc12	i	?	11.9	76.2%	8.2	-17.7%[46.1 µM]
Cc1oc2c(c1C(=O)c1ccccc1)C(=O)C(=O)c1ccccc1-2	-12.1%	2.0%	-65.5*	?	?	?
O=C(NCc1ccc(Cl)cc1)C1CCCN(c2nc3ccccc3n3cccc23)C1 (stereo not drawn)	-1.4%	3.2%	-64.2*	0.6%	/	/
CC(=O)N(CC(=O)N(C)C)c1ccccc1	/	/	12.9	/	/	/
N#CC(=C=[N-])C1=C(C#N)C(c2ccccc2F)C([n+]2ccccc2)C(O)(C2CC2)N1 (stereo not drawn)	i	25.1µM*	32.8	0.7%	1.5	?
C[C@@H]1CC[C@@]2(OC1)O[C@H]1C[C@H]3[C@@H]4CC[C@H]5C[C@@H](O)CC[C@]5(C)[C@H]4CC(=O)[C@]3(C)[C@H]1[C@@H]2C	/	/	-7.8	/	/	/
O=C(N/N=C/C=C/c1ccco1)c1ccccc1Cl	11.1%	1.5%	-81.7*	-24.9%	-0.5	-28.0%
Cc1[nH]c2ccc(F)cc2c1CCN(Cc1ccncc1)C(=S)Nc1ccc(F)cc1	12.7%	0.1%	/	-21.0%	9.7	7.94µM*
Nc1nc2ccccc2n1Cc1ccc(F)cc1	/	/	-6.6	/	/	/
CCCCC(O)(c1ccc(F)cc1)C(CN1CCOCC1)c1ccc(Cl)cc1 (stereo not drawn)	-4.4%	0.5%	-77.5*	-17.0%	2.6	/
O=c1[nH]c(=O)c2nc(-c3ccc(Cl)cc3)cnc2[nH]1	14.1µM*	26.7%	-3.3	i	-3.2	-10.7%
O=C(CSc1nc(=O)[nH]c2c1CCC2)NCc1ccc(F)cc1	i	5.0%	-2.4	-16.0%	/	/
COc1ccc(/C=N/Nc2nc(Nc3ccccc3)nc(N3CCCCC3)n2)c(OC)c1	-24.1%	0.2%	-6.1	5.01µM*	-24.7	-15.2%
CCCCOc1cccc(C2/C(=C(/O)c3ccc4c(c3)CC(C)O4)C(=O)C(=O)N2CCN2CCOCC2)c1 (stereo not drawn)	i	28.2µM*	-7.5	4.7%	8.9	/
CCN1CCN(c2cc(C)c3cc(NC(=S)NCCN(C)C)ccc3n2)CC1	i	0.9%	-4.3	?	18.1	/
Cc1cc2nc(NC(=O)C3(C)CCN3C(=O)C(C)C)[nH]c2cc1C (stereo not drawn)	-23.7%	/	/	1.4%	/	/
COc1ccc(NC(=S)NC(NC(=O)c2cccc(Cl)c2)C(Cl)(Cl)Cl)c([N+](=O)[O-])c1 (stereo not drawn)	-9.1%[57.5 µM]	-1.0%	-11.1	-25.1%	-24.7	10µM*
Cc1ccccc1NC(=S)N(CCc1c(C)[nH]c2ccc(F)cc12)Cc1cccnc1	-6.6%	0.1%	0.9	-4.2%	6.7	-57.3%
O=C(NC(c1ccc(F)cc1)c1ccc2ccccc2n1)C1CCN(CCOc2ccc(F)cc2)CC1 (stereo not drawn)	-20.3%	/	/	?	/	/
CCCCC(=O)NC(c1ccc(Cl)cc1Cl)c1ccc2cccnc2c1O (stereo not drawn)	-12.4%	-1.8%	-37.3	-9.7%	17.6	/
